Screens: PubChem, several laboratories
In the library only some 32% were active in any assay of this set; here they are far more common.
PostGolgi yeast: phenotypic screen on post-Golgi transport, primary screen. post-Golgi transport phenotypic cell assay. inhibition, % at 10 µM. actives 0.9% (n = 98,000). AID 739, 2007;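 further: yeast cells grown in 1536-well plates; yeast grown about 18 h at 30C before absorbance read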
CYP2C9 act: human CYP2C9 activators, primary screen, biochemical, luminescence; recombinant CYP2C9, luciferin-H conversion; active compounds read high; factor 1 = untreated enzyme, 0 = blocked; activation factor at 5 µM; actives 1.4% (n = 96,000);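 active means activation factor of 2 or more for CYP2C9 at a 5 µM dose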;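 further: 0 = sulfaphenazole-blocked wells and 1 = vehicle-only wells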
CYP2C19 inh: blockers of cytochrome P450 2C19 activity – biochemical, luminescence, ADME assay, primary screen; actives 21% (n = 96,000); AID 778, 2007; inhibition, % at 5 µM; P33261; CYP2C19 Supersomes, luciferin-H EGE luminescence, 30 min;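 active means CYP2C19 inhibition above a set limit at 5 µM in the primary screen, cut at about 50% in these data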;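 further: plate controls were negative control wells for no effect and 2.5 mM tranylcypromine positive control for full effect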
Target sequence (P33261 whole entry, looked up): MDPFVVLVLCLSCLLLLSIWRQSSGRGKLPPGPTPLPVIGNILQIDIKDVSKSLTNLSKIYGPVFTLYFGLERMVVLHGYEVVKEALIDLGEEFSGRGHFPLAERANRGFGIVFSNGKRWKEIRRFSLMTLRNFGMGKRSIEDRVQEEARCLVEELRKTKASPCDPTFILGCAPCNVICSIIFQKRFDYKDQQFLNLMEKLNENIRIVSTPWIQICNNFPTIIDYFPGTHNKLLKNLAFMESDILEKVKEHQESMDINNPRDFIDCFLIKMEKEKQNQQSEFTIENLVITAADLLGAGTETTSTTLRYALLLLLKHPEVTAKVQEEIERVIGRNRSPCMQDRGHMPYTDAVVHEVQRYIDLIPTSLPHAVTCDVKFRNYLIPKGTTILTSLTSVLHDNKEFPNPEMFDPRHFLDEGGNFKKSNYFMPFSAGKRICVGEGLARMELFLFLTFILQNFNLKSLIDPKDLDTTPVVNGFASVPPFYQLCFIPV
CYP2C19 act: human CYP2C19 activators, primary screen, biochemical, luminescence | recombinant CYP2C19, luciferin-H EGE luminescence; active compounds read high; 0 = fully inhibited enzyme, 1 = untreated enzyme | activation factor at 5 µM | 96,000 tested, under 10 active | AID 1025, 2008;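 active means activation factor of at least 2 at 5 µM in the primary screen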;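 further: 0 = wells with 2.5 mM tranylcypromine and 1 = vehicle-only wells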
PostGolgi ctrl: growth inhibition of yeast control strain, primary screen, counter-screen for post-Golgi transport modulator project. actives 5% (n = 98,000). efflux-deficient yeast background strain, growth absorbance A615, 16 h. AID 738, 2007. inhibition, % at 10 µM
CYP2C9 inh: blockers of cytochrome P450 2C9 activity – biochemical, luminescence, ADME assay, primary screen; P11712; CYP2C9 Supersomes, luciferin-H conversion; inhibition, % at 5 µM; actives 20% (n = 96,000); AID 777, 2007;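 active means blocking of liver enzyme CYP2C9 beyond about 50% at 5 µM, limit read from the data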
Numbers without * were called inactive; . = not tested or not shown. Unless noted, no stated cut-off is given here; in the data, active means inhibition above about 30%; inactive means the rest.

SMILES	PostGolgi yeast	CYP2C9 act	CYP2C19 inh	CYP2C19 act	PostGolgi ctrl	CYP2C9 inh
CCOC(=O)c1sc2nc(SCC#N)n(CCCN3CCCC3=O)c(=O)c2c1C	4	0.2	55*	0.4	11	79*
O=C(CSc1nnc(CNc2ccccc2)o1)c1ccc2c(c1)OCCO2	-6	1	25	0.7	11	1
O=S1(=O)CCN2C(=N1)Sc1c2ccc2c1CCCC2	0	1.2	70*	0.3	14	-20
Cc1ccc(SCCNC(=S)Nc2cc(C)ccc2C)cc1	-2	0.6	54*	0.5	15	42
COC(=O)c1ccccc1NC(=O)N1CCN(C(=O)c2ccco2)CC1	0	1	52*	0.5	12	1
N#Cc1cnn(CC2CCCCC2)c1N	-3	0.7	48	0.5	7	29
CCOc1ccc2c(C)c(C(=O)O)oc2c1OCC	0	1.1	-6	1.1	15	-14
CCn1ccnc1C(O)c1cccc(OC)c1OC (configuration not stated)	-13	1.2	1	1	5	-15
COC(=O)CCC(=O)NNC(=O)CCCOc1ccc(Cl)cc1Cl	2	1	11	0.9	7	1
CCOC(=O)C1CCN(c2c(N(C)Cc3ccco3)c(=O)c2=O)CC1	-2	0.6	41	0.6	4	38
CCC1=Nc2cc(C(=O)NCCCOC)ccc2Sc2ccccc21	1	0.6	54*	0.5	13	40
Cc1noc(/C=C/c2ccc(-c3ccccc3Cl)o2)c1[N+](=O)[O-]	1	1	-18	1.2	2	1
O=C(Nc1ccc(Cl)cc1)c1cccs1	23	1	20	0.8	15	-4
NC(=S)Nc1ccc(Oc2ccc(NC(N)=S)cc2)cc1	1	0.9	-5	1	6	12
CC(=O)N1CCN=C1SCc1ccc(C)cc1	-3	0.7	34	0.7	10	29
Cc1onc(-c2ccccc2)c1C(=O)N1CCc2ccccc21	8	0.6	90*	0.1	11	41
CCOC(=O)N1CCN(CC(=O)Nc2ccc(C)cc2)CC1	10	1.6	1	1	-3	-64
O=C(NCc1cccs1)c1cnn2cccnc12	-2	1.1	33	0.7	0	-14
O=C(NCC1CCCO1)c1onc(CSc2ccc(F)c(F)c2)c1C(=O)O (configuration not stated)	4	0.8	20	0.8	1	18
Cc1cc(C)n(C(=O)CNC(=O)COc2ccccc2)n1	1	2*	13	0.9	3	-100
CCCCOC(=O)C(C)Nc1n[nH]c(=O)[nH]c1=O (configuration not stated)	-4	1.1	-20	1.2	6	-6
CCOC(=O)c1sc(NC(=O)CSc2nc(-c3ccco3)cc(C(F)(F)F)n2)c(C#N)c1C	-10	0.3	43	0.6	-8	74*
COc1ccc(-n2c(SCC#N)nnc2-c2ccc(NS(=O)(=O)c3ccc(C)cc3)cc2)cc1	-4	0.1	90*	0.1	9	94*
O=C1CC(c2ccc(F)cc2)CC(O)=C1C1NCCc2ccccc21 (configuration not stated)	-5	1	-7	1.1	25	2
Cc1cccc(-n2ncc3c(NCc4ccccc4)ncnc32)c1	-5	0.9	9	0.9	6	13
SMILES	PostGolgi yeast	CYP2C9 act	CYP2C19 inh	CYP2C19 act	PostGolgi ctrl	CYP2C9 inh
CN(C)c1ccc(NC(=O)COC(=O)CCC(=O)c2ccc(F)cc2)cc1	-1	0.2	90*	0.1	4	81*
CCc1ccc(-c2nc(-c3ccncc3)no2)cc1	2	0.2	99*	0	10	84*
Cc1nc2scc(-c3cccs3)c2c(=O)n1-n1cccc1	19	0.4	53*	0.5	3	58*
CCN(CCCNC(=O)C1CCC(=O)N1C1CCCC1)c1cccc(C)c1 (configuration not stated)	10	0.9	17	0.8	14	9
CCN1CCN(CNC(=O)c2cnccn2)CC1	0	1.1	-2	1	2	-8
C/C=C/C(=O)Nc1ccccc1Br	11	1	7	0.9	13	-1
O=C1N=C2SCCN2/C1=C\c1ccccc1Cl	2	1	-8	1.1	26	-2
O=C(Nc1cccnc1)C1COc2ccccc2O1 (configuration not stated)	1	0.8	62*	0.4	9	23
CCOC(=O)c1c(C)c(C(=O)NCc2cccnc2)c(C)n1CC	-9	0.4	70*	0.3	7	60*
Cc1cc(C)c(C)c(S(=O)(=O)NCc2ccco2)c1C	-4	1.9	28	0.7	34*	-94
O=C(CSCc1ccc(F)cc1)NCc1ccco1	5	0.6	70*	0.3	6	40
COc1ccc(-n2c(SC(CN3CCCCC3)CN3CCCC3=O)nc3ccccc3c2=O)cc1 (configuration not stated)	0	0.3	61*	0.4	31*	65*
Cn1c(C(=O)NC2CCCCC2)cc2sccc21	13	0.8	55*	0.4	5	18
Cc1cccc(CCNS(=O)(=O)c2ccc3c(c2)n(C)c(=O)c(=O)n3C)c1	-10	0.6	-5	1	14	44
Cc1noc(C)c1C(=O)N1CCc2ccccc2C1	-2	1	50	0.5	-6	3
CC(=O)Nc1cccc(C(=O)OCc2ccccc2)c1	-3	1.3	98*	0	7	-32
COc1ccc2nc(NC(=O)C3CCCN(S(=O)(=O)c4cccs4)C3)sc2c1 (configuration not stated)	24	0.5	20	0.8	38*	47
Cc1[nH]c(=O)cc2ccccc12	-8	1.1	5	1	3	-12
c1csc(C2C3=C(Nc4ncnn42)c2ccccc2OC3)c1 (configuration not stated)	-6	0.6	29	0.7	15	37
COc1ccccc1NC(=O)C1C2C=CC3(CN(Cc4cccnc4)C(=O)C13)O2 (configuration not stated)	8	0.8	14	0.9	6	20
